Bioassay records (PubChem)
The entries come from a sample that favours hits as a whole.
AMA1-RON2 inh = disrupts binding of P. falciparum AMA1 to RON2. AlphaScreen AMA1-biotinylated RON2 peptide binding. Potency, µM (titrated, usually from 58.2 µM), for inactives: at the highest dose activity change, negative = inhibition, most hits filed as inhibitors. hit rate 0.2% among 360,000; active means well fitted inhibition curve with a large enough effect; inconclusive means small, poorly fitted or top-dose-only effect; inactive means no such curve, though single readings can be large or run the other way;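 further: potency means the concentration at half of the fitted maximal effect; 0% = vehicle wells and -100% = peptide control; nearly all actives have a fitted effect of over 45% in size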
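AMA1 (3D7) with his tag at 25 nM final met compounds first, then biotinylated RON2 peptide at 25 nM; detection used donor plus acceptor beads, 10 µg/mL apiece, read by AlphaScreen after 30 min at room temperature.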
LASV entry inh = blocks Lassa virus binding to or entry into cells; Lassa virus pseudotype entry inhibition, cell reporter; Potency, µM (titrated, usually from 37.9 µM), for inactives: at the highest dose activity change, negative = inhibition, actives largely listed as inhibitors; hit rate 1.2% among 300,000; AID 540256; calls by dose curve; tested in HEK293 cells; further: potency means the concentration at half of the fitted maximal effect; on the % scale 0 is the no-effect control and ±100 the full control effect; nearly all actives have a fitted effect of over 50% in size
CHX counter = counter-screen for Shiga toxin inhibitors: cycloheximide protein synthesis inhibition; cell reporter, cycloheximide protein synthesis inhibition counterscreen; max response, %; hit rate 12% among 300,000; AID 2314; in the data active means max response mostly above about 13%, no sharp cut-off; inactive means mostly below about 14%; further: read at 38.3 µM for the half of the compounds with a filed dose; 0% is about no effect
Shiga inhibitor = Shiga toxin inhibition. Vero cells, Shiga toxin protein synthesis inhibition reporter. inhibition, % at 38.7 µM. hit rate 9.2% among 290,000. AID 2315; in the data active means inhibition mostly above about 28%, no sharp cut-off; inactive means mostly below about 43%; further: 0% is about no effect
MARV entry inh = blocks Marburg virus binding to or entry into cells; Marburg virus pseudotyped entry inhibition, cell reporter; Potency, µM (titrated, usually from 37.8 µM), for the others: at the top dose activity change, negative = inhibition, usual class: inhibitors; hit rate 1.8% among 300,000; calls by dose curve; tested in HEK293 cells; further: potency means the concentration at half of the fitted maximal effect; on the % scale 0 is the no-effect control and ±100 the full control effect
Numbers without * were called inactive; ? = inconclusive; . = not tested or not shown; + = active, no number; [ ] = another dose, or the depositor's remark.

SMILES	AMA1-RON2 inh	LASV entry inh	CHX counter	Shiga inhibitor	MARV entry inh
Cc1ccc(C)c(S(=O)(=O)N2CCN(CC(=O)NC(=O)NCc3ccccc3)CC2)c1	?	26µM*	-4	12	?
Oc1ccc(Br)cc1C=Nc1cccn2cc(-c3ccccc3)nc12	-15%	-25%[46.1 µM]	35*	81*	?
CC(C(=O)OCc1nnc(-c2ccccc2)o1)N1C(=O)C2CCCCC2C1=O (stereo not given)	4%	.	37*	70*	.
COc1ccc([C@H]2CC(=O)C=C(c3ccnc4ccc(Cl)cc34)C2)cc1	-6%	.	.	.	.
N#CCCN(C(=O)c1cc2c(s1)-c1ccccc1S(=O)(=O)C2)c1ccccc1	0%	.	-12	-3	.
COc1ccc(C(=O)OC(C)C(=O)NC2CCCCC2C)cc1S(=O)(=O)N1CCOCC1 (stereo not given)	5%	12%	.	.	-13%
Cc1cccc(C(=O)Nc2cccc(C(=O)OCc3cc(=O)n4ccsc4n3)c2)c1	.	16%[46.1 µM]	.	.	.
O=C(/C=C\c1ccccc1)Nc1ccc(NC(=O)c2ccco2)cc1	-21%	-27%	4	5	-13%[14.2 µM]
Cc1ccc(CN2C(=O)N/C(=C\c3ccc(N4CCOCC4)cc3)C2=O)cc1	24%	0.046µM*	-3	-7	8%
Cc1cc(Cl)cc(Cl)c1OCCCCN(C)C	-9%	-15%	47*	-17	?
CCOc1ccc(Nc2nc(N)nc(CSC(=S)N3CCN(c4ccccc4)CC3)n2)cc1	-22%	-16%	4	25	?
Cc1cc(NC(=O)c2cc(Cl)ccc2Cl)no1	0%	6%	-1	-19	-6%
CCOc1ccc(NC(=O)c2ccc(NC(=O)COC(=O)Cc3ccc(OC)cc3)cc2)cc1	1%	1%	18	60*	-3%[46.1 µM]
COCCNC(=O)c1cc2c(s1)-c1ccc(Cl)cc1SC2	-8%	?	44*	91*	?
CCOC1=C2CN(S(=O)(=O)c3ccccc3)[C@H](c3ccccc3)C[C@H]2n2c(=O)n(-c3ccccc3)c(=O)n2C1	-2%	.	.	.	.
CCN(CC)c1ccc(-c2nn3c(-c4cccnc4)nnc3s2)cc1	-1%	?	0	14	?
CCCCC(=O)Nc1ccc(NC(=O)C2CC2)cn1	?	-1%	11	33	9%[46.1 µM]
Cc1ccc(Cl)cc1N1CCN(C(=O)COc2cc(=O)n(C)c3ccccc23)CC1	.	-7%[46.1 µM]	.	.	6%[46.1 µM]
O=C(CN1CCCC1)Nc1ccc(Br)cc1[N+](=O)[O-]	-12%	.	27*	.	.
CC(C)c1ccc(N2C(=O)CC(Sc3nc4ccccc4o3)C2=O)cc1 (stereo not given)	-6%	13%	15*	10	?
Cc1ccc(Nc2nnc(SCC(=O)Nc3cccc(S(=O)(=O)N4CCCCC4)c3)s2)cc1	30%	?	53*	5	?
O=C1CC(c2ccc(Cl)cc2)CC(O)=C1C=NCc1ccc(Cl)c(Cl)c1 (stereo not given)	-9%	?	-2	-10	-15%
Cc1cc(C)cc(NC(c2cccc(Cl)c2)c2nnc(-c3ccccc3)o2)c1 (stereo not given)	.	-30%[46.1 µM]	.	.	?
Cc1cc(NC(=O)C2COc3ccccc3O2)no1 (stereo not given)	-5%	6%	37*	61*	11%
Cc1c(O)ccc2c(CN3CCN(C/C=C/c4ccccc4)CC3)cc(=O)oc12	0%	?	-3	19	8.9µM*
SMILES	AMA1-RON2 inh	LASV entry inh	CHX counter	Shiga inhibitor	MARV entry inh
Cc1nn(C)c(C)c1S(=O)(=O)N1CCC(C(=O)Nc2ccc3c(c2)OCCO3)CC1	10%	.	30	81*	.
CCCn1nnc(NC(=O)c2ccc(OC)cc2)n1	10%	8%	37*	43	1%
NC(=O)c1ccc(NCC2COc3ccccc3O2)c([N+](=O)[O-])c1 (stereo not given)	-6%	?	33*	29	0%
COc1ccc(C(C#N)=C2C=CC(=NO)C(C)=C2Cl)cc1	3.2µM*	-21%	.	.	?
CN(C)c1ccc(-c2nnc(-c3ccccc3F)o2)cc1	27%	.	28*	59*	.
COC(=O)c1ccccc1C(=O)N1CCCC(CCC(=O)NCc2ccc(F)c(F)c2)C1 (stereo not given)	-17%	-5%[46.1 µM]	41*	93*	?
Cc1cc(Br)cn2c(CC(C)(C)C)c(C3CCCCC3)nc12	16%	.	.	.	.
C=CCOC(=O)C1=C[C@@H](c2ccc3c(c2)OCO3)C[C@@H](OCc2ccc(CO)cc2)O1	-11%	.	19*	82*	.
O=C(Nc1ccccc1Cl)C1CCN(c2nc3ccccc3[nH]2)CC1	.	-7%[46.1 µM]	.	.	.
O=C(N/N=C/c1ccccn1)c1cc(-c2ccc3ccccc3c2)n[nH]1	6%	-18%	12	32	?
COc1ccc2c(c1)Sc1ccccc1N2CCN(C)C	?	?	-2	-13	11µM*
